The record followed here is PubChem BioAssay (NCATS).

The target in assay [1] is Lysosomal acid glucosylceramidase (Homo sapiens) (UniProt P04062). Description: Glucocerebrosidase-p2 (AID 348; in the data active = potency below about 10 µM; also: potency is read from the fitted curve at half-maximal effect). The settings on record: purified GBA, blue fluorogenic substrate, 40 min. Summed up:
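Normal human glucocerebrosidase (0.2 nM) with blue fluorogenic substrate (80 uM final) in citrate/phosphate pH 5.9 with 10mM sodium taurocholate, 0.01% tween-20; 40 min RT, NaOH/glycine stop; fluorescence Ex 365/Em 440; AC50 from a titration from 0.6 nM upwards.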

Assay [2] is described as follows: AP1 Signaling Pathway (AID 357). Also: % is scaled to controls: 0 for no effect and ±100 for the full control effect. The settings on record: ME-180 AP-1-bla reporter, EGF-induced, beta-lactamase ratio, 5 h; at 7.69 µM (top of the series) unless noted. The procedure, abridged: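 Read-out was the 460nm/530nm emission ratio (excitation 405nm) after CCF4 loading for 2.5 hours at room temperature. Cells carried an AP-1-driven beta-lactamase reporter, were stimulated with EC50 EGF plus compound for 5 hours, and AC50 values came from titrations.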

The target of assay [3] is Cytochrome P450 1A2 (Homo sapiens) (UniProt P05177). Kind of assay: p450-cyp1a2 (AID 410; calls by dose curve; also: potency is read from the fitted curve at half-maximal effect). Particulars: recombinant CYP1A2, luciferin-ME demethylation, luminescence; series mostly up to 11.4 µM. Summed up:
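O-Demethylation of luciferin 6' methyl ether by human CYP1A2 is monitored as luciferase luminescence. Substrate sits at Km (100uM); enzyme is 20nM. Values are scaled to 57 uM furafylline as maximal inhibition.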

The nature of assay [4]: NFAT Signaling Pathway (AID 444).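 Also: carbachol stimulus at about its EC50 of 1 µM final; % is scaled to controls: 0 for no effect and ±100 for the full control effect.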 The settings on record: Jurkat NFAT-bla M1, carbachol, beta-lactamase ratio, 5 h; at 7.69 µM (top of the series) unless noted. The procedure, abridged:
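Jurkat cells carrying an NFAT-driven β-lactamase reporter and co-transfected muscarinic M1 receptor were treated with compound plus carbachol (1 uM final, an EC50 level) for 5 h at 37 °C. CCF4 loading followed for 1 h at RT; 460/530 nm ratio gave %activity.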

Assay [5] can be described thus: Stat Signaling Pathway (AID 446).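 Also: ME-180 cervical cancer cells given 40 pM IL-6 alongside compound; SIE-controlled beta-lactamase reporter measured as 460/530 nm FRET emission ratio; % is scaled to controls: 0 for no effect and ±100 for the full control effect.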 Particulars: ME-180 SIE beta-lactamase reporter, IL-6 stimulated, 5 h; at 7.69 µM (top of the series) unless noted. The procedure, abridged: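 FRET read-out (405 nm excitation, 460/530 nm emission) of a beta-lactamase reporter under a STAT-inducible element in ME-180 cervical carcinoma cells. Cells with compound receive 40 pM IL-6 for 5 h. Values are normalised to AC90 stimulation and AC90 JAK-inhibitor controls.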

Assay [6] addresses Glucocorticoid receptor (Homo sapiens) (UniProt P04150). Description: GR-GFP Redistribution (AID 450;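 active = compounds whose dose series gives a full or clear partial fitted curve of increased nuclear translocation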; also: potency is read from the fitted curve at half-maximal effect). The settings on record: U2OS GR-GFP nuclear translocation, laser cytometry, 2 h.
The target is the same in assay [7]. Description: GR-EFC Redistribution (AID 451; calls by dose curve; also: potency is read from the fitted curve at half-maximal effect). Particulars: CHO-K1 GR-EFC translocation, beta-gal luminescence, 2 h. Summed up: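 CHO-K1 cells stably expressing nuclear-localized β-gal enzyme acceptor and GR fused C-terminally to the enzyme donor fragment; ligand-driven nuclear translocation restores β-gal by complementation. Compounds titrated up to 46 uM final, 2 h at 37 °C; luminescence read.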

For assay [8], the target named is 3',5'-cyclic-AMP phosphodiesterase 4B (Homo sapiens) (UniProt Q07343). Description: qHTS Assay for Inhibitors of PDE-IV (AID 607; active = well fitted activation curve with a large enough effect in the main read-out, with a control signal flat, not every such curve was filed as active; also: % of control where 0% means no effect). The settings on record: HEK293 ACTOne CNG channel cells, membrane potential fluorescence; series mostly up to 22.9 µM. Summed up: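 Cell-based read-out of cAMP via a modified cyclic nucleotide-gated channel and membrane potential dye (535/590 nm) in HEK293 cells expressing PDE4 endogenously. Compounds tested up to 22.9 uM final; 100 uM RO 20-1724 reference.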
3',5'-cyclic-AMP phosphodiesterase 4B (Homo sapiens), sequence (Q07343 whole entry, looked up): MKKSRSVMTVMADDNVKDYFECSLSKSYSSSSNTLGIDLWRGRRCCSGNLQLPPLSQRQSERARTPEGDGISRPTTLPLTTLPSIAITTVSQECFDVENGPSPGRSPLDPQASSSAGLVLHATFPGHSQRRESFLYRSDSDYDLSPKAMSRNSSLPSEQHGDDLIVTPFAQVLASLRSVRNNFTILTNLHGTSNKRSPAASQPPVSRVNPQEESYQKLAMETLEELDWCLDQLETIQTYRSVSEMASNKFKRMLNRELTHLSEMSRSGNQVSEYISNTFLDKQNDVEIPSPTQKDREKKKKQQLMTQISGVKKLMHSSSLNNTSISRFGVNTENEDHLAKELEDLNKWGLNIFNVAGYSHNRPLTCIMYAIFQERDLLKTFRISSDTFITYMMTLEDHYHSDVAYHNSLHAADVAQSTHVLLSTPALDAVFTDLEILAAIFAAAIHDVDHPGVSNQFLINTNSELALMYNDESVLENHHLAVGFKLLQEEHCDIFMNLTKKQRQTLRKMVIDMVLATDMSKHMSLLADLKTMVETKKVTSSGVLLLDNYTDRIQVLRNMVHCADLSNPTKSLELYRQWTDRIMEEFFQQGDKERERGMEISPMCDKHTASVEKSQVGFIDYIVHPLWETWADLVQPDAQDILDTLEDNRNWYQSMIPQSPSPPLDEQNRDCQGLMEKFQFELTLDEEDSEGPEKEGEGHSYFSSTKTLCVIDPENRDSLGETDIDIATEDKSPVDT

Assay [9] concerns the target Mitogen-activated protein kinase 10 (Mus musculus) (UniProt Q61831). Kind of assay: JNK3 AlphaScreen Assay (AID 530).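 Also: kinase came from lysate of stimulated human HepG2 cells; % is scaled to controls: 0 for no effect and ±100 for the full control effect.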 Particulars: JNK3 lysate, c-Jun phosphorylation; series mostly up to 11.4 µM. The procedure, abridged: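 Phosphorylation of biotinylated GST-cJun(1-79) at Ser73 is measured by AlphaScreen proximity luminescence. Enzyme is JNK3 in HepG2 lysates activated with interleukin-1beta and tumor necrosis factor alpha; ATP is 10 uM final.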
(Bead proximity is the source of the signal in Alpha formats.)

Assay [10] deals with Cytochrome P450 2C19 (Homo sapiens) (UniProt P33261). Description: qHTS Assay for Inhibitors and Substrates of Cytochrome P450 2C19 (AID 899; active = well fitted inhibition curve with a large enough effect; also: % is scaled to controls: 0 for no effect and ±100 for the full control effect; nearly all actives have a fitted effect of over 60% in size). The settings on record: recombinant CYP2C19, luciferin-H EGE luminescence; series mostly up to 11.4 µM. Summed up: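 In 50mM KPO4, the reaction held 5nM enzyme and KM-level (10uM) Luciferin-H EGE; it ran 60 min at 37C after NADPH regeneration and a 10 min compound preincubation. Luminescence values were scaled to 57uM ketoconazole as complete inhibition.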
Cytochrome P450 2C19 (Homo sapiens), sequence (P33261 whole entry, looked up): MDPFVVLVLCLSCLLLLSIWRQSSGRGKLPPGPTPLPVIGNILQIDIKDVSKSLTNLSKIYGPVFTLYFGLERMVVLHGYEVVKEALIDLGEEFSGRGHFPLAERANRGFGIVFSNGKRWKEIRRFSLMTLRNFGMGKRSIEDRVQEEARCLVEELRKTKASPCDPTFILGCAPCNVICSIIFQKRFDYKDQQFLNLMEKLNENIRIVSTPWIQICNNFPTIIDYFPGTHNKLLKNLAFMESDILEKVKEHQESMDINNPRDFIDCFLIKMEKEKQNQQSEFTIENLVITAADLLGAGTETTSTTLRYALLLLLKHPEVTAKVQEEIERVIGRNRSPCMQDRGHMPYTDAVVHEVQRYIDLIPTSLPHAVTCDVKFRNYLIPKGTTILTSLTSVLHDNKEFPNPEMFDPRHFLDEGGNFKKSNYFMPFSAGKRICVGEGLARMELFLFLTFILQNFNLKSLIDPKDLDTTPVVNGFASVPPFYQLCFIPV
For orientation: In qHTS, concentration-response curves come from the screen itself.

The nature of assay [11]: qHTS Assay for Identification of Small Molecule Agonists for Hypoxia Response Element Signaling Pathway (AID 914; active = well fitted activation curve with a large enough effect in the signal ratio, with a control signal flat, not every such curve was filed as active; the % refers to the signal ratio; also: % of control where 0% means no effect). Particulars: ME-180 (cervical carcinoma) HRE-bla reporter, beta-lactamase ratio, CoCl2, 17 h; activation: hits give high values. The procedure, abridged: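 Read-out: CCF4 FRET ratio of 460nm to 530nm emission (excitation 405nm) after 2.5 hours at room temperature, taken from HRE-bla ME-180 cells that had been exposed to compound and EC50 CoCl2 for 17 hours.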

Unmarked numbers belong to inactive results. Inconclusive results are not listed. Active and inactive are the calls of the source. Unless noted, calls follow the shape of the dose curve; as a rule, active = well fitted curve in either direction with a large enough effect (not every such curve was filed as active); inconclusive = small, poorly fitted or top-dose-only effect, or another doubt; inactive = flat fitted curve, though single readings scatter.

Lysosomal acid glucosylceramidase (Homo sapiens), sequence (P04062 whole entry, looked up): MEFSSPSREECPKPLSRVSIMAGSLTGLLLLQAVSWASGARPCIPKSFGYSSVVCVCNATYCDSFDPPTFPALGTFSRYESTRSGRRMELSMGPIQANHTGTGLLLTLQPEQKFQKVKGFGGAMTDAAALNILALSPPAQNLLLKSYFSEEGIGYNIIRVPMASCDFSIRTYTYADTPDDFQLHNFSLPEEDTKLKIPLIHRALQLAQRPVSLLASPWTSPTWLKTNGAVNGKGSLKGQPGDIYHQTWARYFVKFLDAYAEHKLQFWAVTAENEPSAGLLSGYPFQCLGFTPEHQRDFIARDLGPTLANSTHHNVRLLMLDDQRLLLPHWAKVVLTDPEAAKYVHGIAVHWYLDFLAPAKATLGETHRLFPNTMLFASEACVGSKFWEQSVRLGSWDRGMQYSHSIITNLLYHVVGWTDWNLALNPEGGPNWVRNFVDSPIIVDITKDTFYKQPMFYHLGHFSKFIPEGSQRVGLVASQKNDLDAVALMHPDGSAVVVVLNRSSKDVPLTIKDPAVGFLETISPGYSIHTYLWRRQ
Glucocorticoid receptor (Homo sapiens), sequence (P04150 whole entry, looked up, the tested form may be a part): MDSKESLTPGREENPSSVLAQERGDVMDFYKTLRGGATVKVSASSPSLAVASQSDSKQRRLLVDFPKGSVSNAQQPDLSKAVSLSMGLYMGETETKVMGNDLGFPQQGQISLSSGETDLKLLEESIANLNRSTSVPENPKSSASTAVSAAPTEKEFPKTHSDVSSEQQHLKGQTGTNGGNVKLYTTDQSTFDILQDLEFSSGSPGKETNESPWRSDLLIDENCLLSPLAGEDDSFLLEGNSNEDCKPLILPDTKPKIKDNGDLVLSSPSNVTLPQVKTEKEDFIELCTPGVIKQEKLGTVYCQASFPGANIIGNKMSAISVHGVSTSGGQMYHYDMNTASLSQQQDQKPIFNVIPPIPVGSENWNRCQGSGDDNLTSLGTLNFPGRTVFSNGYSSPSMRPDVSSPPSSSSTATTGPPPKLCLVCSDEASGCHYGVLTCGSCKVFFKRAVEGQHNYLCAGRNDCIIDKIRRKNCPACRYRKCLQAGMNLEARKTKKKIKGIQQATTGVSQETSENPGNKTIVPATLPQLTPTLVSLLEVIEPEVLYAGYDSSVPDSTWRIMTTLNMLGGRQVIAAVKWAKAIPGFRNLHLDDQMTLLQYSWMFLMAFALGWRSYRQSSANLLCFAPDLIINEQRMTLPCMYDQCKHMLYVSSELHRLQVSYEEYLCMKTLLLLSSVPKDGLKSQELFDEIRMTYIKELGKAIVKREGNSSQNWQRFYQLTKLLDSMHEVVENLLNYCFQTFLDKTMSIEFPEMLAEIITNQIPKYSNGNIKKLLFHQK
Cytochrome P450 1A2 (Homo sapiens), sequence (P05177 whole entry, looked up): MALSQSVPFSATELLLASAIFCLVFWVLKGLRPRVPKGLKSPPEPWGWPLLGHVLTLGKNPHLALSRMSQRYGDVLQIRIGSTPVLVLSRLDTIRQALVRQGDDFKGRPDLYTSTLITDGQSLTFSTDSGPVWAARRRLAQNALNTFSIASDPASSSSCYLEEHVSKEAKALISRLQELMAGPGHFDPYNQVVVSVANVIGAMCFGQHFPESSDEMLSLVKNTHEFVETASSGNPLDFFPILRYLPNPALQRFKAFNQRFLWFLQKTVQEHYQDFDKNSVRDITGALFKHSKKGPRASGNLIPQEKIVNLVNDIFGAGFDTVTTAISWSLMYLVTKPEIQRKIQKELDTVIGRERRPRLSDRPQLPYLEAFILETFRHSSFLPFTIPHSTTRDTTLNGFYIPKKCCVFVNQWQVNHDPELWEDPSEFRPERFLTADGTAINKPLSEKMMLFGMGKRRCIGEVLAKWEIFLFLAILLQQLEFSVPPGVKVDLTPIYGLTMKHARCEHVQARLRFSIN

As for `O=C(O)CC12C[C@H]3C[C@@H](CC(O)(C3)C1)C2`, the Potency in assay [1] is above 11.4 µM; in assay [6], above 46 µM; in assay [7], above 9.22 µM. Also, the activity change, negative = inhibition in assay [2] is 9.34%; in assay [4], -2.52%. Further, the Potency entry in [3] and in assay [8] was “inactive” each time. In assay [5], the activity, negative = inhibition is -1.43%.

As for `N=C(N)SCC(=O)O`, the values for the Potency in assay [1], in assay [6] and in [7] were above 11.4 µM, above 46 µM and above 9.22 µM, respectively. Further, the activity change, negative = inhibition in assay [2] is -10.2%; in assay [3] it was -10.2% [at 2.29 µM]; in assay [4], 6.44%. Besides, the activity, negative = inhibition in [5] was -4.57%. The Potency result in [9] and in [10] was “inactive” in each case.

On to `CN(C)CCNc1ccccn1`, for which the Potency is above 11.4 µM in [1], above 46 µM in assay [6] and above 9.22 µM in assay [7]. Further, the activity change, negative = inhibition was -8.09% in [2] and 12.6% in assay [4]. Further, the Potency entry in assay [3], in [9] and in [10] was “inactive” each time. In addition, the activity, negative = inhibition in assay [5] was 3.69%.

For the molecule `O=c1[nH]c(=S)c2[nH]c(=O)n(-c3ccccc3)c2[nH]1`, the Potency was above 11.4 µM in assay [1], above 46 µM in [6] and above 9.22 µM in [7]. The activity change, negative = inhibition in assay [2] was 12.1%; in assay [4], 15.1%. Also, the Potency result in assay [3], in assay [9] and in [10] was “inactive” in each case. For the same molecule, in [5], the activity, negative = inhibition is 8.32%.

On to `O=C(O)c1c[nH]c2c(ccc3[nH]cc(C(=O)O)c(=O)c32)c1=O`, for which the Potency was above 11.4 µM in assay [1], 5.01 µM (active) in [3], above 46 µM in assay [6] and above 9.22 µM in assay [7]. For the same molecule, the activity change, negative = inhibition in assay [2] was -0.603%; in [4], 8.43%. In assay [5], the activity, negative = inhibition was 13.7%. For the same molecule, the Potency entry in [8] is “inactive”.

Turning to `C=CC[C@@H](C(=O)O)c1ccccc1`, the results for the Potency in assay [1], in assay [6] and in [7] were above 11.4 µM, above 46 µM and above 9.22 µM, respectively. Moreover, the activity change, negative = inhibition in assay [2] is 2.31%; in [4] it was 9.16%. Moreover, the Potency result in [3], in assay [9] and in assay [10] was “inactive” in each case. Besides, the activity, negative = inhibition in assay [5] is 8.67%.

For the molecule `COc1ccc(/C=C(\C#N)C(N)=O)cc1OC`, the Potency is above 11.4 µM in [1], 3.16 µM (active) in assay [3], above 46 µM in assay [6] and above 9.22 µM in assay [7]. Besides, the activity change, negative = inhibition in [2] is -5.77%; in [4], 11.6%. Also, the activity, negative = inhibition in assay [5] was -2.19%. In addition, the Potency result in assay [8] was “inactive”.

Consider `O=C(Cn1ccc(=O)[nH]c1=O)Nc1ccc(C(=O)O)c(O)c1`, for which the Potency in assay [1] is above 11.4 µM; in [6], above 46 µM; in assay [7] it was above 9.22 µM. The activity change, negative = inhibition in [2] is 13.2%; in assay [3] it was -16.5% [at 2.29 µM]; in assay [4], 18.3%. The activity, negative = inhibition in assay [5] is 2.74%. The Potency entry in assay [9] and in assay [8] was “inactive” in each case. For the same molecule, the activation in assay [11] was 6.06%.
